Potency data for 38 compounds are collected here from PubChem BioAssay AID492949 (National Center for Advancing Translational Sciences (NCATS), 2010).

Each structure is given as a SMILES string. Inconclusive results are not listed. A call without a number means that no potency is given here. Active and inactive are the calls of the source. Calls come from the whole dose curve; as a rule, active = well fitted activation curve with a large enough effect; inconclusive = small, poorly fitted or top-dose-only effect; inactive = no such curve, though single readings can be large or run the other way.
Potency is the fitted concentration of half-maximal effect.

Relaxin receptor 1 (Homo sapiens), sequence (Q9HBX9 whole entry, looked up): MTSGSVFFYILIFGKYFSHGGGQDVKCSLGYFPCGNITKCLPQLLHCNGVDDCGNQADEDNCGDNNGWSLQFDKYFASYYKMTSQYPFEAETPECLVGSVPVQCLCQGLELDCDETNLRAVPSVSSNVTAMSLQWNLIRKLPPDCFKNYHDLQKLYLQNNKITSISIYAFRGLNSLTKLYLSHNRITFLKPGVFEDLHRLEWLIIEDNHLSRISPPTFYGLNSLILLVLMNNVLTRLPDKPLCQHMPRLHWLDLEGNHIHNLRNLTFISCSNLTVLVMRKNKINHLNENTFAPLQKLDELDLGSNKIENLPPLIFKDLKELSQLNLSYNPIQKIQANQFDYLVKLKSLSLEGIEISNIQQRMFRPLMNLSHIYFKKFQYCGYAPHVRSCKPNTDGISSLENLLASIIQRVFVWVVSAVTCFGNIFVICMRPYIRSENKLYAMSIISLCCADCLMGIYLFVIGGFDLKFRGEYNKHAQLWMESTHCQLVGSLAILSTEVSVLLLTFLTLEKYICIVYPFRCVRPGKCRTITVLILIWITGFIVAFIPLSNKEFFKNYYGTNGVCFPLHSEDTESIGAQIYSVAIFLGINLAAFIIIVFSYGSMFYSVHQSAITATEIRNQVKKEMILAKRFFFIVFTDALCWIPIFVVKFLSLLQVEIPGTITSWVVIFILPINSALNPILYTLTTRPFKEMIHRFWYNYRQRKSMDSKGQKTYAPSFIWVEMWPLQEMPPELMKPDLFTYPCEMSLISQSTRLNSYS

This experiment has as its target Relaxin receptor 1 (Homo sapiens) (UniProt Q9HBX9). The experiment in a line: qHTS Assay for Agonists of the Relaxin Receptor RXFP1: THP1 Hit Validation. Note: nearly all actives have a fitted effect of over 60% in size. Particulars: THP1-RXFP1 cells, cAMP TR-FRET, 30 min; series mostly up to 115 µM. The method in brief:
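RXFP1-THP1 cells, 2000/well, + Ro 20174 (PDE4 inhib.); cpd 30 min 37C. Lysis + cAMP-d2/anti-cAMP cryptate, 30 min RT, HTRF 665/615. Norm: buffer vs 29 nM porcine relaxin; Hill EC50.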
In the case of `CC(=O)c1sc(NC(=O)C(C)C)nc1C`, the Potency was 19.4 µM (active).

Turning to `Cn1c(=O)c2sccc2n2c(CCCC(=O)NCc3ccco3)nnc12`, the Potency was 34.6 µM (active).

On to `CCN(CC)S(=O)(=O)c1cccc(N=Nc2c(O)c3ccccc3oc2=O)c1`, for which the Potency was 9.77 µM (active).

Turning to `CC(=O)c1c(C)[nH]c(C(=O)OCc2cc(=O)n3cc(Br)ccc3n2)c1C`, the Potency was 8.68 µM (active).

With `Cc1ccc(CN(C)C(=O)c2ccc3c(c2)NC(=O)CS3)o1`, the Potency result was “inactive”.

As to `O=C(O)c1ccc(CN2C(=O)c3ccc(C(=O)O)cc3C2=O)cc1`, the Potency entry is “inactive”.

Regarding `CCc1cc2c(=O)nc3n(c2s1)Cc1ccccc1/C3=C(/O)c1cccc([N+](=O)[O-])c1`, the Potency is 0.87 µM (active).

`CN(C)CCCn1c(SCC(=O)Nc2nc(-c3cccc(Br)c3)cs2)nc2ccccc2c1=O`: the Potency result was “inactive”.

For the compound `O=C(Nc1ccccc1C(=O)Nc1ccc(F)cc1)c1ccco1`, the Potency entry was “inactive”.

As to `CCOC(=O)c1sc(NC(=O)CCc2ccc(OC)cc2)nc1C`, the Potency was 17.3 µM (active).

Consider `CN(C)S(=O)(=O)c1ccc(C(=O)OCC(=O)Nc2cccnc2Cl)cc1`, for which the Potency is 19.4 µM (active).

As for `CCN(c1ccccc1)S(=O)(=O)c1ccc(OC)c(NC(=O)C2CC(=O)N(Cc3ccccc3)C2)c1` (stereo not drawn), the Potency entry is “inactive”.

On to `O=[N+]([O-])c1cc2c(c(CSc3nnc4ccccn34)c1)OCOC2`, for which the Potency is 13.8 µM (active).

As for `Cc1ccccc1NC(=O)c1ccccc1NC(=O)c1ccco1`, the Potency result is “inactive”.

For the compound `CC(NC(=O)c1ccccc1NC(=O)c1ccco1)C(=O)O` (stereo not drawn), the Potency entry is “inactive”.

For the compound `COc1ccc(CC(=O)N/N=C/c2cccnc2)cc1OC`, the Potency entry is “inactive”.

Turning to `CCCC(=O)Nc1ncnc2c1ncn2[C@@H]1O[C@@H]2OP(=O)(O)OC[C@H]2[C@H]1OC(=O)CCC`, the Potency is 0.69 µM (active).

With `COc1ccccc1NC(=O)CCCc1nnc2n(C)c(=O)c3sccc3n12`, the Potency was 15.4 µM (active).

Consider `CCN(CC)c1ccc(S(=O)(=O)N2CCOCC2)cc1NC(=O)CSc1nncn1C`, for which the Potency is 15.4 µM (active).

In the case of `Cc1ccccc1NC(=O)CNc1ccccc1C(=O)NCc1ccco1`, the Potency result is “inactive”.

Take `CC1CCCCN1C(=O)c1ccccc1NC(=O)c1ccco1` (stereo not drawn): the Potency result was “inactive”.

As for `S=c1nc[nH]c2c1[nH]c1ccc(Cl)cc12`, the Potency is 1.55 µM (active).

Regarding `O=C(O)CCNc1ccc(NCCC(=O)O)c2c1C(=O)c1ccccc1C2=O`, the Potency result is “inactive”.

On to `CCOP1(=O)OCC2OC(n3cnc4c(N)ncnc43)C(O)C2O1` (stereo not drawn), for which the Potency is 8.7 µM (active).

As to `CCn1c(=O)c2cc(C(=O)Nc3cccc(C(C)=O)c3)sc2c2ccccc21`, the Potency entry is “inactive”.

As to `COc1ccc(/C=C2/SC(=O)N(CC(=O)Nc3cc(C)on3)C2=O)cc1OC`, the Potency result is “inactive”.

With `O=C(Nc1ccccc1C(=O)NCCc1ccccc1)c1ccco1`, the Potency result was “inactive”.

In the case of `Cc1cc(Br)c2nc3c(c(C(=O)O)c2c1)CCCCC3`, the Potency is 3.08 µM (active).

`CN(C)S(=O)(=O)c1cccc(COc2ncnc3c(Cl)cc(Cl)cc23)c1`: the Potency was 5.49 µM (active).

For `Cc1ccccc1OCC(=O)Nc1sc(C(=O)Nc2cccc(C)c2C)c(C)c1C#N`, the Potency is 7.74 µM (active).

Turning to `COC(=O)c1c(N2C(=O)CC(Sc3ncccc3C(=O)O)C2=O)sc(C)c1C` (stereo not drawn), the Potency entry was “inactive”.

Turning to `COc1ccc(S(=O)(=O)N2CCOCC2)cc1NC(=O)CSc1nnc2ccccn12`, the Potency was 6.9 µM (active).

For the compound `CC1C/C(=N\NC(N)=S)c2cc(Cl)ccc2S1` (stereo not drawn), the Potency entry was “inactive”.

In the case of `COc1ccc(Cl)cc1-c1n[nH]c(=S)o1`, the Potency was 6.15 µM (active).

On to `NC(=O)c1ccccc1NC(=O)CC12CC3CC(CC(C3)C1)C2`, for which the Potency entry is “inactive”.

For `CCC(=O)Nc1ccc(NC(=O)CSc2nc3c(c(=O)n(C)c(=O)n3C)n2CC)cc1`, the Potency was 43.6 µM (active).

As to `CCN(CC)CCCN1C=C2C(=O)C(C)(OC(=O)C3CCCC3)C(=O)C=C2C=C1c1ccsc1` (stereo not drawn), the Potency entry is “inactive”.

Turning to `COc1ccc(Nc2ncc(C#N)c(N)n2)c(OC)c1`, the Potency entry is “inactive”.
